# Source: PubChem BioAssay (National Center for Advancing Translational Sciences (NCATS))
# Only some compounds are listed: those with a hit (about 6.2% of all), similar ones and a draw of the others.
# MARV entry inh: Marburg virus entry inhibition; Marburg virus pseudotyped entry inhibition, cell reporter; Potency, µM (top dose mostly 37.8 µM), actives largely listed as inhibitors; 1.8% of 300,000 active; calls by dose curve; tested in HEK293 cells
# LASV entry inh: Lassa virus entry inhibition; Lassa virus pseudotype entry inhibition, cell reporter; Potency, µM (top dose mostly 37.9 µM), hits mostly inhibitors; 1.2% of 300,000 active; AID 540256; calls by dose curve; tested in HEK293 cells; note: nearly all actives have a fitted effect of over 50% in size
# FMDV antiviral: antivirals against foot and mouth disease virus; FMDV antiviral cell-based qHTS; Potency, µM (highest dose often 57.9 µM), most hits filed as inhibitors; 1.2% of 410,000 active; AID 1159524; calls by dose curve; tested in HEK293T cells; note: read-out not given here; nearly all actives have a fitted effect of over 45% in size
# HCMV antiviral: human cytomegalovirus inhibition | HFF cells, HCMV-luciferase reporter, 72 h; hits give low values | activity change, negative = inhibition, % at 57.5 µM | 4.5% of 410,000 active | AID 1259415; in the data active = activity change below about -60%; inconclusive = no clear call, values can overlap the other calls; inactive = above about -39%
#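 Luciferase read-out from HCMV-luciferase-infected HFFs (MOI 1 PFU/cell) 72 h post infection at 37C; compounds added after 16 h cell attachment; activity normalized between buffer-only basal and Salinomycin (10uM) inhibitor controls.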
# A number is an active result; . = inactive; ? = inconclusive; / = not tested or not shown.
SMILES,MARV entry inh,LASV entry inh,FMDV antiviral,HCMV antiviral
Cc1ccc2c(c1)N(C(=O)CCC(=O)N1CCN(c3cccc(C)c3C)CC1)CCO2,/,/,14µM,?
Cc1cc(C)nc(NS(=O)(=O)c2ccc(NS(=O)(=O)c3ccccc3)cc2)n1,?,.,/,.
COc1ccc(CC2C(=O)NC(C)C(=O)N(C)C3Cc4ccc(cc4)Oc4cc(ccc4O)CC(C(=O)NC(C)C(=O)NC(C)C(=O)N2C)N(C)C3=O)cc1 (stereo unspecified),?,?,.,-101
O=C(CN1CCC(n2nnc3cc(C(F)(F)F)ccc32)CC1)NCc1cccs1,2.2µM,?,?,.
COc1ccc(CCNC(=O)c2ccc(OCc3c(C)noc3C)c(OC)c2)cc1,.,?,.,?
CC(C)CC(=O)/C=C/n1c(=S)oc2ccccc21,.,.,?,.
CC(C)COc1ccc(C(=O)Nc2ccc(NC(=O)c3ccco3)c(Cl)c2)cc1,?,?,.,.
Clc1cccc(N/N=C/c2ccc(N3CCOCC3)s2)c1,.,.,?,-83
COC(=O)c1ccc(/C=C2/SC(=S)N(CCCC(=O)Nc3ccccn3)C2=O)cc1,?,.,.,-85
COc1ccccc1NC(=O)N1CCCC1C(=O)Nc1ccc2c(c1)OCO2 (stereo unspecified),?,.,.,.
CCOC(=O)c1c(NC(=O)COC(=O)c2nc(Cl)ccc2Cl)sc2c1CCC2,.,.,.,-61
CCC(C(=O)Nc1ccccc1C(=O)OC)n1nc(C)c2c(C)n(-c3ccc(C)cc3)nc2c1=O (stereo unspecified),/,?,.,-94.2
O=C(NCC(c1cccnc1)N1CCc2ccccc21)c1ccc(Cl)cc1 (stereo unspecified),/,.,?,.
CCN(CC)CCCNC(=O)c1oc2c(c1C)-c1nn(Cc3ccc(Cl)cc3)cc1CC2,/,.,.,-97
O=C(Nc1ccc2c(c1)CCCN2C(=O)c1cccs1)c1c(F)cccc1Cl,/,/,?,-79
COC(=O)Cc1ccc(NC(=S)N2CCN(c3ccccn3)CC2)cc1,/,/,.,.
COc1ccc(NC(=S)N(CCC(C)C)C2CCN(C(C)C)CC2)cc1Cl,?,?,.,-62
C#CCOCCOCCOCCNc1nc(N2CCN(C(=O)Cn3cc(CC(C)O)nn3)CC2)nc(N2CCN(C(=O)[C@H]([C@@H](C)CC)n3cc(CCCN=C(N)N)nn3)CC2)n1 (stereo partly specified),.,.,.,.
CC(=O)Nc1ccc(S(=O)(=O)N2CCN=C2SCc2ccc([N+](=O)[O-])cc2)cc1,13µM,?,22µM,?
CC1(C)Cc2c(cnn2-c2cccc(F)c2)C(NC(=O)CSc2ccccn2)C1 (stereo unspecified),/,/,.,.
COCCn1c(-c2cccs2)csc1=Nc1cccnc1,.,.,22µM,.
COc1ccc2c(CSc3nnc(-c4cccnc4)n3-c3ccccc3F)cc(=O)oc2c1,.,.,.,.
COc1ccc(CCNC(=O)C(=O)NCC(c2cccs2)S(=O)(=O)c2ccc(F)cc2)cc1 (stereo unspecified),/,?,40µM,.
CC(C)CCCCCCCCCCCCC(=O)NCC(=O)NC1C(C)OC(Nc2ncnc3nc[nH]c23)C(O)C1O (stereo unspecified),?,0.079µM,?,-96
COc1cc(/C=C2/SC(=Nc3ccc(O)cc3)NC2=O)cc(OC)c1O,?,?,.,.
SMILES,MARV entry inh,LASV entry inh,FMDV antiviral,HCMV antiviral
CC(O)C(NS(=O)(=O)c1ccc(Cl)cc1)C(=O)OCC(=O)c1c[nH]c2ccccc12 (stereo unspecified),?,?,16µM,.
CCCCOC(=O)C1=C(C)NC(=O)NC1c1ccc([N+](=O)[O-])s1 (stereo unspecified),?,.,.,.
Nc1c(N=Nc2ccc(-c3ccc(N=Nc4cc(S(=O)(=O)O)c5ccccc5c4N)cc3)cc2)cc(S(=O)(=O)O)c2ccccc12,14.1µM,?,/,/
Cc1cc(Cl)ccc1OCC(=O)Nc1ccccc1NS(=O)(=O)c1cccs1,/,/,.,.
Cc1csc(SC(C)C(=O)NCC(=O)Nc2ccc(F)c(F)c2F)n1 (stereo unspecified),.,.,.,.
C/C(=N\Nc1ccc(C(F)(F)F)cn1)c1ccncc1,.,?,.,.
Cn1c(C(=O)NCC2CCCO2)cc2oc3ccccc3c21 (stereo unspecified),?,?,.,.
COc1ccc(C(=O)/C=C/c2ccc(OC)c(COc3ccccc3F)c2)cc1,?,.,?,?
Cc1ccc(NC(=O)CCNS(=O)(=O)c2ccc3[nH]c(=O)oc3c2)cc1,/,/,.,.
Cc1oc(C(C)(C)C)cc1C(=O)Nc1ccc(N2CCOCC2)cc1,.,.,.,.
O=C(O)c1cccc(NS(=O)(=O)c2ccc(Cl)c(C(=O)Nc3cccc([N+](=O)[O-])c3)c2)c1,.,.,.,.
COc1ccc(CCNC(=O)CCCC(=O)n2nc(C)c3ccccc32)cc1OC,.,.,.,.
COCCN1C(=O)COc2ccccc2C1C(=O)NC1CCCC1 (stereo unspecified),/,/,.,.
Oc1ccc2c3c1OC1c4oc5ccccc5c4C[C@@]4(O)[C@@H](C2)N(CC2CC2)CC[C@]314 (stereo partly specified),/,/,.,-61.4
COc1ccc(S(=O)(=O)Nc2cccc(-c3ccc(N4CCCCCC4)nn3)c2)cc1,/,.,.,?
N/C(=N\OC(=O)c1ccc([N+](=O)[O-])cc1Cl)c1ccccn1,?,?,16µM,-72
O=[N+]([O-])c1ccc2ncnc(N3CCN(Cc4ccc5c(c4)OCO5)CC3)c2c1,/,/,?,-80
COCCn1c(=O)[nH]c2cc(C(=O)NC(C)C)ccc2c1=O,.,.,.,.
CCN(CC)S(=O)(=O)c1ccc(NCCCn2ccnc2)c([N+](=O)[O-])c1,?,.,.,-62
CN1CCN(c2ccc(CNC(=O)C3Cc4c(-c5ccccc5)ccnc4O3)cc2)CC1 (stereo unspecified),/,/,.,.
O=C(c1cc(C2CC2)nc2ccc(Br)cc12)N1N=C(C(F)F)CC1(O)C(F)F (stereo unspecified),?,?,?,-73.2
Cc1nc2cc(C(=O)OCC(=O)N(CC(C)C)C3CCS(=O)(=O)C3)ccc2n1-c1ccccc1 (stereo unspecified),?,.,.,-96
CCOC(=O)[C@]12Cc3cc(Cl)ccc3[C@H]1N(Cc1ccccc1)C(=O)c1cc(OC)ccc12,/,/,8.9µM,-106
c1ccc(-n2nnnc2Sc2ncnc3sc4c(c23)CCCC4)cc1,?,?,28µM,.
Cn1c(N)nc2nc[nH]c2c1=S,.,.,.,.
SMILES,MARV entry inh,LASV entry inh,FMDV antiviral,HCMV antiviral
O=C(NN=Cc1ccccc1Cl)c1ccccc1,/,/,.,.
CCN(CC)S(=O)(=O)c1ccc(NC(=O)CCc2c(C)nc3cc(-c4ccc(Cl)cc4)nn3c2C)cc1,?,?,?,-76
COc1ccc(CN(C)C[C@@H]2OCCCC[C@H](C)Oc3ccc(NC(=O)Cc4ccccc4)cc3C(=O)N([C@@H](C)CO)C[C@@H]2C)cc1,/,/,.,.
O=c1c(N2CCCCC2)coc2ccccc12,.,?,.,.
O=C(Nc1ccc(CN2CCCCC2)cc1)c1cccc(Br)c1,?,?,.,.
COc1ccc(CNC(=O)CCCn2nc(C)n3c(cc4sccc43)c2=O)cc1,?,/,.,.
O=C(Nc1ccc(Cl)c(S(=O)(=O)Nc2ccccc2Cl)c1)c1cccs1,.,?,.,.
CC(C)C[C@@H]1NC(=O)[C@H](Cc2ccc(O)cc2)NC(=O)c2cc([N+](=O)[O-])cc(I)c2NCCC[C@@H](C(N)=O)NC1=O,.,.,.,/
COc1ccc2cc(Br)ccc2c1CC(=O)N(C)C,.,/,.,.
